Results reported in PubChem BioAssay (NCATS).
Inconclusive results are not listed. The source made the active and inactive calls. Unless noted, the call rests on the fitted dose curve; in most records, active means well fitted curve in the direction sought with a large enough effect; inconclusive means small, poorly fitted or top-dose-only effect, or another doubt; inactive means no such curve, though single readings can be large; an effect the other way counts as inactive or inconclusive.

Tests used:
[1] = Inducers of the Endoplasmic Reticulum Stress Response (ERSR) in human glioma: Validation (AID 504836)
Procedure, shortened: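 Stably transfected U87-MG human glioma cells carrying a GRP78-based luminescent sensor were seeded at 1000 cells/well, pin-dosed with compounds and incubated 16 h. Luciferase reagent was then added, and end-point luminescence was read after 10 min at room temperature.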

[2] = qHTS for Inhibitors of the Functional Ribonucleoprotein Complex (vRNP) of Lassa (LASV) Arenavirus: LASV Primary Screen - GLuc reporter signal (AID 1347082; calls by dose curve; tested in HEK293 reporter line; further: series mostly up to about 57 µM; nearly all actives have a fitted effect of over 60% in size)
[3] = qHTS for Inhibitors of the Functional Ribonucleoprotein Complex (vRNP) of Lassa (LASV) Arenavirus: Viability assay - alamar blue signal for LASV Primary Screen (AID 1347083; calls by dose curve; tested in HEK293 reporter line; further: series mostly up to about 57 µM; nearly all actives have a fitted effect of over 80% in size)
[4] = qHTS for Inhibitors of the Functional Ribonucleoprotein Complex (vRNP) of Lymphocytic Choriomeningitis Arenaviruses (LCMV): Viability assay - alamar blue signal for LCMV Primary Screen (AID 1347085; calls by dose curve; tested in HEK293 reporter line; further: series mostly up to about 57 µM; nearly all actives have a fitted effect of over 80% in size)
[5] = target: Nucleoprotein (Lymphocytic choriomeningitis virus (strain Armstrong)) (UniProt P09992); assay: qHTS for Inhibitors of the Functional Ribonucleoprotein Complex (vRNP) of Lymphocytic Choriomeningitis Arenaviruses (LCMV): LCMV Primary Screen - GLuc reporter signal (AID 1347086; calls by dose curve; further: series mostly up to about 57 µM; nearly all actives have a fitted effect of over 70% in size)
Chain of Nucleoprotein (Lymphocytic choriomeningitis virus (strain Armstrong)) (P09992 whole entry, looked up): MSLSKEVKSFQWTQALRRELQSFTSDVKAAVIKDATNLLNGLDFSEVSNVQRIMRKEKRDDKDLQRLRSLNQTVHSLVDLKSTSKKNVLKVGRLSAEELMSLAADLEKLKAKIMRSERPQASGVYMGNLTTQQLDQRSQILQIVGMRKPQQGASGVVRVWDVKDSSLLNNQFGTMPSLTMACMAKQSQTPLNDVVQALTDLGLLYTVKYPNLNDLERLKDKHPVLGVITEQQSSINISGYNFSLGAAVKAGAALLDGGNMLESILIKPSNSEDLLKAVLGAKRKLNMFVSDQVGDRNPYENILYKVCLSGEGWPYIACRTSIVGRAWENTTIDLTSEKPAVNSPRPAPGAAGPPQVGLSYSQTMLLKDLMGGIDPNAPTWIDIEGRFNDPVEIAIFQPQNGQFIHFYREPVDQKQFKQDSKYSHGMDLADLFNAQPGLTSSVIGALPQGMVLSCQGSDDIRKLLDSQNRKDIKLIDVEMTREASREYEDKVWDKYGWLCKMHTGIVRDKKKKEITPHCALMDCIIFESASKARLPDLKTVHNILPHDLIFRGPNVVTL

[6] = target: Alpha-galactosidase (Coffea arabica) (UniProt Q42656); assay: Counterscreen for Glucocerebrosidase Inhibitors: qHTS Assay for Coffee Bean alpha-Galactosidase at pH 4.5 (AID 957); further: series mostly up to about 77 µM
Chain of Alpha-galactosidase (Coffea arabica) (Q42656 whole entry, looked up): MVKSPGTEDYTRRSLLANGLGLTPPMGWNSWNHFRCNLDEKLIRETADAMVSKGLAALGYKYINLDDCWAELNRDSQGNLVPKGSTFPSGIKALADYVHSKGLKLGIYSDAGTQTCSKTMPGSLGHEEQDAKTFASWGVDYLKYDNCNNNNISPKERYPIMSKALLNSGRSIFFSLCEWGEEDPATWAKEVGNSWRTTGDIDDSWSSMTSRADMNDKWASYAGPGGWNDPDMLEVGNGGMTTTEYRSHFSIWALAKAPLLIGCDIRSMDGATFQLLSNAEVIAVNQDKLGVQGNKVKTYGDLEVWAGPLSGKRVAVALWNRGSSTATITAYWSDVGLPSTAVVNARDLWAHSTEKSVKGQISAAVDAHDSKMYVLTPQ
Procedure, shortened: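 Enzyme is added first (2 nM final), then compounds titrated from 0.7 nM to 77 uM, then 80 uM 4-methylumbelliferyl alpha-D-galactopyranoside; after 20 min at room temperature a pH 10 NaOH/glycine stop precedes fluorescence reading at 365/440 nm.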

[7] = target: Alpha-galactosidase (Coffea arabica) (UniProt Q42656); assay: Counterscreen for Glucocerebrosidase Inhibitors: qHTS Assay for Coffee Bean alpha-Galactosidase at pH 5.9 (AID 998)
Procedure, shortened: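 In 50 mM citric acid pH 5.9 with 0.005% Tween-20, coffee bean enzyme hydrolyses 80 uM 4-MU alpha-D-galactopyranoside over 20 min at RT. Activity is normalized to controls; AC50 comes from Hill-modelled concentration-response data.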

Measured: Potency

Nc1nc(Cl)nc2c1ncn2[C@@H]1O[C@H](CO)[C@@H](O)[C@H]1O
inactive: [1] | [2] | [3] | [4] | [5]

O=Nc1ccc2oc(=O)ccc2c1
inactive: [6] | [7] | [1] | [2] | [3] | [4] | [5]

NCCCCC(=O)O
inactive: [6] | [7] | [1] | [2] | [3] | [4] | [5]

C=C1C[C@@]23CC[C@H]4[C@@](C)(CCC[C@@]4(C)C(=O)O)[C@@H]2CC[C@]1(O)C3
inactive: [1] | [2] | [3] | [4] | [5]

Cn1ncc(S(=O)(=O)Cc2ccccc2)c(Br)c1=O
inactive: [1] | [2] | [3] | [4] | [5]

c1ccc2c(c1)CCC[C@H]2Nc1nc2ccccc2[nH]1
inactive: [1] | [2] | [3] | [4] | [5]

Nc1nc(Nc2ccccc2)nc2c1ncn2[C@@H]1O[C@H](CO)[C@@H](O)[C@H]1O
inactive: [1] | [2] | [3] | [4] | [5]

OC[C@H]1O[C@@H](n2cnc3c(NC4CCCCC4)ncnc32)[C@H](O)[C@@H]1O
inactive: [1] | [2] | [3] | [4] | [5]

COC(=O)C1=CO[C@@H](O)[C@@H]2C(CO)=CC[C@H]12
inactive: [1] | [2] | [3] | [4] | [5]

CC(O)C(O)[C@H]1CNc2nc(N)[nH]c(=O)c2N1 (stereo partly specified)
inactive: [1] | [2] | [3] | [4] | [5]

CSc1nc(N)c2ncn([C@@H]3O[C@H](COP(=O)(O)OP(=O)(O)OP(=O)(O)O)[C@@H](O)[C@H]3O)c2n1
inactive: [1] | [2] | [3] | [4] | [5]

Nc1nc2c(cnn2CCc2ccccc2)c2nc(-c3ccco3)nn12
inactive: [1] | [2] | [3] | [4] | [5]

N[C@H](C(=O)O)c1cc(O)cc(O)c1
inactive: [6] | [7] | [1] | [2] | [3] | [4] | [5]

N[C@@H](Cn1ccc(=O)c(O)c1)C(=O)O
inactive: [1] | [2] | [3] | [4] | [5]

CO/S(=N\S(=O)(=O)c1ccc(Cl)cc1)c1ccc([N+](=O)[O-])cc1 (stereo unspecified)
inactive: [1] | [2] | [3] | [4] | [5]

CC(COc1ccc(/C=C/c2ccccc2)cc1)[N+](C)(C)C (stereo unspecified)
inactive: [1] | [2] | [3] | [4] | [5]

C=CC(C)=C[C@@]1(C)SC(=O)C(C)=C1O
inactive: [1] | [2] | [3] | [4] | [5]

Clc1ccc(N2CCN(Cc3cc4ccccn4n3)CC2)cc1
inactive: [1] | [2] | [3] | [4] | [5]

NC[C@@H]1O[C@H](c2ccccc2)Cc2c1ccc(O)c2O
inactive: [1] | [2] | [3] | [4] | [5]

CN(C)c1ccc(/C=C2\C(=O)Nc3ccccc32)cc1
inactive: [1] | [2] | [3] | [4] | [5]

OC[C@H]1O[C@H](n2cnc3c(N[C@H]4CCC[C@@H]4O)ncnc32)[C@H](O)[C@@H]1O
inactive: [1] | [2] | [3] | [4] | [5]
